The source made the active and inactive calls. The calls were made as follows: active = hit-call score of the fitted dose curve at least 0.9, where 1 is the maximum; inactive = score below 0.9.
Read-out: Cytochrome P450 4A22 (Homo sapiens) (UniProt Q5TCH4)
Assay: LTEA_HepaRG_CYP4A22: Life Technologies and Expression Analysis (LTEA) Assay for Cytochrome P450 4A22 (CYP4A22) using HepaRG (AID 2283495)
Settings: mRNA level, 48 h; actives raise or lower the signal
Experimental: LTEA_HepaRG is a cell based, multiplexed-readout assay that uses HepaRG, a human liver cell line, with measurements taken at 48 hours after chemical dosing on a 96-well plate.LTEA_HepaRG_CYP4A22 is one of 102 assay component(s) measured in the LTEA HepaRG cell culture assay. It is a marker of NR mediated metabolism.Data from the assay component LTEA_HepaRG_CYP4A22 was analyzed into 1 endpoint. This assay endpoint, LTEA_HepaRG_CYP4A22, was analyzed with bidirectional fitting relative to DMSO as the negative control and baseline of activity. Using a type of inducible reporter, measures of mRNA induction for gain or loss-of-signal activity can be used to understand regulation of transcription factor activity. To generalize the intended target to other relatable targets, this assay endpoint is annotated to the cyp intended target family, where the subfamily is xenobiotic metabolism.
A total of 1060 chemcials from the ToxCast library were tested in eight-point concentration-response experiments. Cell culture and cytotoxicity assays were conducted at Thermo Fisher Scientific's Custom Services facility (Madison, WI). A single lot of human HepaRG cells (Thermo Fisher Scientific, Frederick, MD) was used for the cell culture experiments. 96-well format collagen type I coated plates of human HepaRG cells were prepared using established methods. Briefly, cryopreserved HepaRG cells were thawed, plated at a density of approximately 100,000 cells/well in HepaRG Thaw, Plate, and General Purpose media (HPRG770, Thermo Fisher Scientific), and incubated for 48 hours. 0.5% DMSO was selected as vehicle control to balance the requisite need of DMSO in HepaRG cultures to maintain differentiation (for example, baseline metabolism, proportions of hepatocytes vs. cholangiocytes), while enabling further hepatic receptor pathway activation (for example, PXR and CAR) in response to chemical exposure. 48 hours after plating, the culture medium was replaced with HepaRG Serum-Free Incudtion Media. Cells were exposed to each test chemical in duplicate and maintained in CO2 incubators for another 48 hours. Chemical plates were thawed to room temperature and 200x concentrations of treatment groups were prepared. 8-point conentration-reponse curves were made with the highest exposure at 100 uM, followed by half-log dilutions, all in 0.5% DMSO. Each test plate contained variouse controls, induction positive controls (1mM phenobarbital), cytotoxicity positive controls ([…] aflatoxin B1), vehicle controls (0.5% DMSO), and total lysis controls (0.5% DMSO). Cell morphology images were taken using an Essen IncuCyte FLR automated microscope, with six 96-well plates imaged in about 24 minutes. Images were captured and exported and JPEG files. Spent culture media was transfered to black-well plates for the LDH assay, and remaining media was sorted at -80 C for later use. Cells were treated with RLT buffer and frozen until shipped for gene expression analysis. Total RNA was isolated from the cell suspension in 75 uL of Buffer RLT (Qiagen, Germantown, MD 20874) by Quintiles/Expression Analysis (Durham, NC) using a custom isolation procedure. Total RNA from each plate well was transferred to a preamplification plate. Fluidigm's 96.96 Dynamic ArrayTM (Fluidigm, Amsterdam, the Netherlands) technology was used for gene expression analyses by quantitative reverse transcription polymerase chain reaction (qRT-PCR, performed by Quintiles/Expression Analysis, Durham, NC)89. Standard TaqManTM Assays (Applied Biosystems/ThermoFisher Scientific, Foster City, CA) were used to assess the expression of 93 genes selected based on their selectivity and sensitivity to important hepatic receptors known to be modulated by environmental chemicals; importance in human hepatocyte functionality; and hepatotoxicity. […]

SMILES | outcome | AC50
O=P1(N(CCCl)CCCl)NCCCO1 (centres undefined) | inactive | –
CCCCN(CCCC)SN(C)C(=O)Oc1cccc2c1OC(C)(C)C2 | inactive | –
CCOC(=O)c1ccccc1C(=O)OCC | inactive | –
CC(Cc1ccc(OCC(=O)O)cc1)NCC(O)c1csc(C(F)(F)F)n1 (centres undefined) | inactive | –
ClC(Cl)(Cl)c1ccccc1 | inactive | –
CCC(C)(C)c1ccc(O)cc1 | inactive | –
CCCN(CCC)c1c([N+](=O)[O-])cc(C(C)C)cc1[N+](=O)[O-] | inactive | –
CC(C)(C)OOC(C)(C)C | inactive | –
CCOP(=S)(OCC)SCSCC | inactive | –
CCOS(=O)(=O)OCC | inactive | –
CCOP(=S)(Oc1ccc([N+](=O)[O-])cc1)c1ccccc1 (centres undefined) | inactive | –
O=P(Oc1ccccc1)(Oc1ccccc1)Oc1ccccc1 | inactive | –
O=C(O)C1C(C(=O)O)C2(Cl)C(Cl)=C(Cl)C1(Cl)C2(Cl)Cl (centres undefined) | inactive | –
CCCCN(CCCC)N=O | inactive | –
Cc1ccc(N)cc1N | inactive | –
ClC1=C(Cl)C2(Cl)C3C(Cl)C(Cl)CC3C1(Cl)C2(Cl)Cl (centres undefined) | – | 26.2 µM (active)
ClC(Cl)c1ccccc1 | inactive | –
CCC1(c2ccccc2)C(=O)N=C(O)NC1=O (centres undefined) | inactive | –
c1cc2c3c(cccc3c1)CC2 | inactive | –
c1ccc2c(c1)Nc1ccccc1S2 | inactive | –

SMILES | outcome | AC50
Nc1ccc(Cl)cc1 | inactive | –
Nc1ccc2ccccc2c1 | inactive | –
c1nc[nH]n1 | inactive | –
CSC(C)(C)C=NO | inactive | –
CCNc1nc(Cl)nc(NC(C)(C)C)n1 | – | 11 µM (active)
CCN(CC)c1ccccc1 | inactive | –
c1ccc(OP(Oc2ccccc2)Oc2ccccc2)cc1 | inactive | –
CN(C)C(=O)Cl | inactive | –
CCCCc1ccccc1 | inactive | –
CCOc1ccc(C(C)(C)COCc2cccc(Oc3ccccc3)c2)cc1 | inactive | –
CC(Cl)(Cl)C(=O)O | inactive | –
[N-]=[N+]=[N-] | – | 50 µM (active)
OCC1CO1 (centres undefined) | inactive | –
O=C(O)C(Cl)Cl | inactive | –
COCCOCCO | inactive | –
Cc1ccc([N+](=O)[O-])cc1C | inactive | –
CCCCCCCc1ccc(O)cc1 | inactive | –
Nc1cc2c3c(c1)C(c1ccccc1)=N[C@@H](NC(=O)c1cccnc1)C(=O)N3CC2 | – | 10.9 µM (active)
O=[N+]([O-])c1ccc(Cl)c(Cl)c1 | inactive | –

Source: PubChem BioAssay (EPA / NIEHS)
